# The supplement of paper PMC12645437, “Orthogonal IMiD-Degron Pairs Induce Selective Protein Degradation in Cells” (ACS Chemical Biology, 2025)
# Whole data set: some 8,300 sequences, median “log2 fold change of degron read counts, EGFP-low vs EGFP+ sorted cells (limma voom), compound-induced degradation” near -1.1, cut for the highest 2% near 3.2. Shown is part of a subset that was picked to be rich in the highest values.
# T1: CRBN, Q96SW2
# T1 chain: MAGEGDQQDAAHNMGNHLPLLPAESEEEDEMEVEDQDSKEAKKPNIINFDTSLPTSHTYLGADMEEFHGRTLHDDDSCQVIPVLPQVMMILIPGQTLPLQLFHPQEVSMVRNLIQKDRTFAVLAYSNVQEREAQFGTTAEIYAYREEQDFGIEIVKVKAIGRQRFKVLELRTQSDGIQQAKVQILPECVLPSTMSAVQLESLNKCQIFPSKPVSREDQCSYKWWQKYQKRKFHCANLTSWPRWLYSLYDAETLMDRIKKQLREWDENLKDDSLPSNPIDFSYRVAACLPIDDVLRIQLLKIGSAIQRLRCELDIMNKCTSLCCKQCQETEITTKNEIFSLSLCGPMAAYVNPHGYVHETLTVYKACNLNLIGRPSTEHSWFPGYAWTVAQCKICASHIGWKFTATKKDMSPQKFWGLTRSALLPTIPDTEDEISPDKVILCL
# Molecular target: T1, CRBN, Q96SW2
# Assay: log2 fold change of degron read counts, EGFP-low vs EGFP+ sorted cells (limma voom), compound-induced degradation; higher = more compound-induced degradation of the degron-EGFP fusion; degrons are variants of IKZF1/3 zinc finger 2; compound dose not given here
# Conditions: Jurkat, 18 h
# Method: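 Pooled library of 8380 IKZF3 ZF2 degron mutants (positions 146-167 varied within the IKZF3 130-189 degron; only the varied core is printed, flanks not printed) fused to EGFP with IRES-mCherry, lentivirally expressed in Jurkat cells. mCherry+ cells were treated with one IMiD compound for 18 h (dose not stated) and FACS-sorted into EGFP-low and EGFP+ populations. Degron sequences were counted by NGS, and log2FC (EGFP-low vs EGFP+) was estimated by limma voom over 3 biological replicates.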
# [1] = compound: compound 19 (5-tert-butyl-thalidomide)
# [2] = compound: compound 22 (5-morpholino-thalidomide)
# [3] = compound: compound 33 (diphenyl IMiD analogue)
# 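Further: pooled lentiviral library of zinc finger degron-EGFP fusions in mCherry-positive Jurkat cells, FACS-sorted after compound exposure, with degron abundance counted by next-generation sequencing.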
Sequence,log2 fold change of degron read counts [1],log2 fold change of degron read counts [2],log2 fold change of degron read counts [3],log2 fold change of degron read counts (compound: thalidomide)
"FYCNICGAFFTQKGNLLRHIKL [46F_47Y_49N_50I_52G_53A_54F_55F_67L_, Q9UKT9]",1.22,1.41,0.651,-0.835
"FYCEQCGAEFTQKGNLLRHIKL [46F_47Y_49E_50Q_52G_53A_54E_55F_67L_, Q9UKT9]",-0.252,-0.709,-0.311,-2.41
"FHCPQCGACFTQKGNLLRHIKL [46F_47H_49P_50Q_52G_53A_54C_55F_67L_, Q9UKT9]",-0.735,-0.785,0.174,-1.82
"FKCPVCGAAFTQKGNLLRHIKL [46F_47K_49P_50V_52G_53A_54A_55F_67L_, Q9UKT9]",1.7,-0.2,-1.11,0.798
"FECEICGHPFTQKGNLLRHIKL [46F_47E_49E_50I_52G_53H_54P_55F_67L_, Q9UKT9]",-2.97,-3.81,-1.95,-1.68
"FWCPICGHKFTQKGNLLRHIKL [46F_47W_49P_50I_52G_53H_54K_55F_67L_, Q9UKT9]",-0.246,-0.231,-0.673,-0.717
"FFCPICGRWFTQKGNLLRHIKL [46F_47F_49P_50I_52G_53R_54W_55F_67L_, Q9UKT9]",1.04,1,-0.146,-0.692
"FVCEICGHPFTQKGNLLRHIKL [46F_47V_49E_50I_52G_53H_54P_55F_67L_, Q9UKT9]",-1.95,-1.66,-1.45,-0.105
"FHCEICGACFTQKGNLLRHIKL [46F_47H_49E_50I_52G_53A_54C_55F_67L_, Q9UKT9]",2.97,2.54,1.42,0.134
"FFCEICGACFTQKGNLLRHIKL [46F_47F_49E_50I_52G_53A_54C_55F_67L_, Q9UKT9]",3.78,3.84,2.33,1.61
"FICEICGACFTQKGNLLRHIKL [46F_47I_49E_50I_52G_53A_54C_55F_67L_, Q9UKT9]",-0.122,2.02,2.45,2.64
"FLCEICGACFTQKGNLLRHIKL [46F_47L_49E_50I_52G_53A_54C_55F_67L_, Q9UKT9]",1.19,-0.209,1.6,1.57
"FACEICGACFTQKGNLLRHIKL [46F_47A_49E_50I_52G_53A_54C_55F_67L_, Q9UKT9]",3.71,2.6,1.54,0.745
"FNCEICGACFTQKGNLLRHIKL [46F_47N_49E_50I_52G_53A_54C_55F_67L_, Q9UKT9]",2.72,0.812,0.513,0.0996
"FWCEICGACFTQKGNLLRHIKL [46F_47W_49E_50I_52G_53A_54C_55F_67L_, Q9UKT9]",3.85,3.79,2.77,1.16
"FECNQCGHIFTQKGNLLRHIKL [46F_47E_49N_50Q_52G_53H_54I_55F_67L_, Q9UKT9]",-3.19,-3.02,-3.5,-3.26
"FVCEICGRMFTQKGNLLRHIKL [46F_47V_49E_50I_52G_53R_54M_55F_67L_, Q9UKT9]",-2.37,-1.56,-0.324,-0.297
"FHCEICGHNFTQKGNLLRHIKL [46F_47H_49E_50I_52G_53H_54N_55F_67L_, Q9UKT9]",-2.97,-3.92,-2.88,-3.29
